# The list is not random: actives were taken first. Their share in the collection is about 1.3%.
# PriA SSB inh: blocks PriA binding to SSB C-terminal tail. hit rate 0.6% among 430,000. AID 1272365. inhibition, % at 33 µM. AlphaScreen SSBct-PriA binding, biotinylated peptide; in the data active = inhibition mostly above about 37%, no sharp cut-off; inactive = mostly below about 20%
# DUSP3 inh: inhibitors of human VHR1 phosphatase (DUSP3). P51452. recombinant VHR phosphatase, pNPP absorbance. inhibition, % at 13.3 µM. hit rate 0.52% among 290,000. AID 1654; in the data active = inhibition above about 50%
# Target sequence (P51452 whole entry, looked up): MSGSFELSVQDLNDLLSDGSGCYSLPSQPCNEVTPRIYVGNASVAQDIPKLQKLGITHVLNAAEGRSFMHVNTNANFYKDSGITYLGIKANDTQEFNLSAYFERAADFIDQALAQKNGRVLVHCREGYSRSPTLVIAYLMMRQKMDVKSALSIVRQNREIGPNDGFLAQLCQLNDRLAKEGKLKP
# 3CLpro inhibitor: SARS-CoV 3CLpro protease inhibition; P0C6X7; recombinant SARS-CoV 3CLpro, quenched FRET peptide cleavage; inhibition, % at 6 µM; hit rate 0.14% among 290,000; in the data active = inhibition above about 12%
# Mtb hypoxia rep: reduces hypoxia-regulated biosensor signal in M. tuberculosis; M. tuberculosis hypoxia-regulated fluorescent reporter, fluorescence; fluorescence inhibition, % (no concentration beside the values); hit rate 0.1% among 300,000; in the data active = fluorescence inhibition mostly above about 23%, no sharp cut-off; inactive = mostly below about 17%
# CCHFV vOTU inh: blocks the CCHF virus ovarian tumor domain protease. CCHFV vOTU protease, Pep-AMC fluorescence. inhibition, % at 11.5 µM. hit rate 0.55% among 370,000. AID 651958; in the data active = inhibition above about 30%
# Hits are given with their value; n = inactive; x = no result shown; ! = not active in a repeat.
SMILES,PriA SSB inh,DUSP3 inh,3CLpro inhibitor,Mtb hypoxia rep,CCHFV vOTU inh
CCSc1nnc(NC(=O)CN2C(=O)N(C)C3(CCCCC3)C2=O)s1,n,x,x,n,n
OCCN(CC(O)Cn1ccc2ccccc21)CC(O)Cn1ccc2ccccc21 (stereo not given),n,51,n,n,n
CN(C)CCCN(C(=O)C1COc2ccccc2O1)c1nc2ccc(F)cc2s1 (stereo not given),n,n,n,n,n
Nc1ccc2nn(-c3ccccc3)nc2c1,n,n,n,n,n
NC(=O)c1cccc2ccccc12,n,n,n,n,n
CC1Cn2c(nc3sc4c(c3c2=O)CC(C)(C)OC4)N1CCO (stereo not given),n,53,n,n,n
NC(=S)NN=Cc1nccc2ccccc12,78,x,x,n,n
O=S1(=O)N=C(NN=Cc2cccs2)c2ccccc21,55,x,x,n,x
CCN(CC)CCNc1nc2ccc(S(C)(=O)=O)cc2s1,n,x,x,x,x
C(=N\Nc1nc(-c2ccccn2)nc2ccccc12)/c1ccccc1,x,n,n,x,x
COc1cccc(CSc2nc(CC(=O)NCCc3c[nH]c4ccccc34)cc(=O)[nH]2)c1,n,x,x,x,x
O=C(Nc1nc(-c2ccccn2)cs1)c1ccccc1Cl,100,x,x,x,x
Cc1ccc2c(CN3CCC(C)CC3)cc(=O)oc2c1C,n,53,n,n,n
COC(=O)c1c(NC(=O)c2cccnc2)sc(C(=O)N(C)C)c1C,n,n,n,n,n
CCOc1ccc(CN(C(=O)c2oc3ccccc3c2C)C2CCS(=O)(=O)C2)cc1 (stereo not given),n,n,n,n,n
CCn1c(=O)n(CC)c2cc(N3CCCC3)c(NC(=O)c3c(F)cccc3F)cc21,n,57,n,n,n
COc1ccc(Nc2nc(Nc3ccc4c(c3)OCO4)nc(N3CCOCC3)n2)cc1,38,x,x,x,x
Cc1nc2c([nH]1)C[C@@H](C(=O)N1CCC(Oc3cnccn3)CC1)CC2,n,x,x,x,x
CC(C)(C)c1cc(NCCCn2ccnc2)n2ncc(-c3ccc(Cl)cc3)c2n1,n,52.7,n,n,n
O=C(Nc1c[nH]c(=O)[nH]c1=O)c1cccc(F)c1,n,n,n,n,n
CN(C)CCN(C(=O)c1ccccc1[N+](=O)[O-])c1nc2ccc(Br)cc2s1,47,x,x,x,x
COc1cc(C(C)=O)ccc1OCC(=O)NCCOc1ccccc1,n,x,x,x,x
O=C(NCc1ccc(Cl)cc1)c1ccc(CNc2c(N3CCOCC3)c(=O)c2=O)cc1,n,n,n,n,n
Cc1ccc2cc(C#N)c(N3CCN(C(=O)c4cccs4)CC3)nc2c1,n,51,n,n,n
COc1cnc(-c2ccccn2)nc1Oc1ccc(F)cc1,109,x,x,x,x
SMILES,PriA SSB inh,DUSP3 inh,3CLpro inhibitor,Mtb hypoxia rep,CCHFV vOTU inh
O=C(O)c1ccc2cc[nH]c2c1,n,53.9,n,n,n
CSc1cccc(NC(=O)Cn2cnc3c(-c4ccccc4)csc3c2=O)c1,n,x,x,x,x
CCCCn1c(N)c(-c2nc3ccccc3o2)c2c([N+](=O)[O-])nn(C)c(=O)c21,n,55,n,n,n
CCOc1ccc(CC(=O)Nc2nc(-c3ccccn3)cs2)cc1,58,x,x,x,x
CC(=O)C(=NNc1ccccc1[N+](=O)[O-])N1CCCc2ccccc21,56,x,x,n,x
O=C(NCCCN1CCCC1)c1ccc2c(c1)N(Cc1cccc(Cl)c1)C(=O)c1ccccc1S2(=O)=O,x,x,x,x,n
Cc1ccc(NC(=O)COC(=O)CCc2c[nH]c3ccccc23)cc1[N+](=O)[O-],40,n,n,n,n
COc1ccc(C(=O)NCCS(=O)(=O)N2CCCCCC2)cc1,n,x,x,n,n
O=C(NCc1ccc2c(c1)OCO2)Nc1cccc(Cl)c1,n,59,n,n,n
CCCCN(C(=O)CCC(=O)Nc1cc(C)on1)C(C(=O)NC1CCCC1)c1ccc(OCC)cc1 (stereo not given),n,n,n,n,37
Oc1ccc(Cl)cc1Cc1ccccc1,n,x,x,n,n
Cc1ccccc1NC(=O)CSc1ccc(NC(=O)C2CC2)nn1,n,x,x,x,x
CCN(Cc1ccccc1)c1ccc(C=NN2CCOCC2)cc1,47,x,x,n,x
O=C(NC1CCCCC1)N(Cc1cnc2ccccn12)c1ccccc1,n,x,x,x,x
COc1cccc(-n2ccnc2SCC(=O)Nc2cc(OC)ccc2OC)c1,46.3,n,n,x,n
CCCCC(=O)NN=Cc1ccc(Sc2cccc3cccnc23)o1,100,x,x,n,x
COc1cc(/C=C2/SC(=S)N(Cc3ccccc3)C2=O)ccc1OCC(=O)O,n,n,n,x,n
Nc1ncnc(N)c1N=Nc1ccccc1,n,n,n,n,n
CC(c1ccccc1)n1c(N2CCNCC2)nc2c1c(=O)[nH]c(=O)n2C (stereo not given),n,56,n,n,n
COc1cccc2sc(N(CCCN(C)C)C(=O)c3ccc(S(=O)(=O)N4CCCc5ccccc54)cc3)nc12,20.0!,n,n,n,n
COc1ccc(-c2noc(-c3ccc(CSc4ccccc4)o3)n2)cc1,n,x,x,x,x
CN(C)C(=O)c1ccc(NC(=O)c2cccnc2)cc1,n,n,n,n,n
Cc1ccc(C)c(-n2cc(CNCCc3cnccn3)c(-c3ccccc3)n2)c1,n,n,n,n,n
CCOC(=O)CNC(=O)c1cc(-c2ccccn2)nc2c(C)c(Cl)ccc12,n,53,n,n,n
CC(C)CC(=O)Nc1ccccc1N1CCCC1,n,n,n,n,n
SMILES,PriA SSB inh,DUSP3 inh,3CLpro inhibitor,Mtb hypoxia rep,CCHFV vOTU inh
CC(=NN1CCN(Cc2ccc(Cl)cc2)CC1)c1ccc([N+](=O)[O-])cc1,44,x,x,n,x
O=C(Nc1nc(-c2ccccn2)cs1)c1ccc([N+](=O)[O-])o1,51,n,n,x,n
CCc1c(C)nc(SCC(=O)Nc2cccc(Br)c2)[nH]c1=O,n,n,n,n,n
Cn1cccc1-c1noc(CNC(=O)c2cccs2)n1,n,x,x,x,x
O=C(NCc1ccc(F)cc1)C(=O)Nc1cc2c3c(c1)CCC(=O)N3CCC2,n,x,x,x,x
Cn1nnc2c(N3CC(C(=O)NCc4ccc(OC(F)(F)F)cc4)C3)ncnc21,n,x,x,x,x
COc1cc(C(C)=O)ccc1OC(=O)c1cc2cccc(OC)c2oc1=O,n,n,n,n,n
COc1cccc2sc(N3CCN(C(=O)c4ccc5c(c4)CCCC5)CC3)nc12,n,x,x,x,x
O=C(C[C@@H]1Nc2ccccc2NC1=O)Nc1cccc(C(=O)O)c1,n,x,x,x,x
COc1ccc(-n2ccnc2SCC(=O)Nc2cc(C)ccc2C)c(OC)c1,39.0,x,x,x,x
CCOC(=O)C1=C(N)n2c(s/c(=C\c3cccnc3)c2=O)=C(C(=O)OCC)C1c1cccnc1 (stereo not given),x,57,x,x,x
CN(C)S(=O)(=O)c1cccc(NC(=O)CNCc2ccccn2)c1,49.6,n,n,n,n
O=[N+]([O-])c1cc(S(=O)(=O)NC2=NCCCCC2)ccc1NCC1CCCCC1,41,n,n,n,n
CCSc1ccc(C(=O)Nc2nnc(Cc3cccs3)o2)cc1,36,x,x,x,x
O=c1[nH]ncc(NN=Cc2ccncc2)c1Cl,n,x,x,n,x
COc1cccc(C(O)c2nc(-c3ccccc3C)cs2)c1 (stereo not given),x,x,x,x,n
O=C(COc1ccc(F)cc1)Nc1nc(-c2ccccn2)cs1,58,x,x,n,n
O=C(COc1ccc(Cl)cc1)NCc1nnc2c3ccccc3c(-c3ccccc3)nn12,n,51,n,n,n

# Source: PubChem BioAssay
